# Experimental data from publication PMC7862700, “An all-to-all approach to the identification of sequence-specific readers for epigenetic DNA modifications on cytosine”.
# Assays:
# Test in all cases: DAPPL (digital affinity profiling via proximity ligation, sequencing); 10 mM Tris-HCl pH 7.5, 50 mM NaCl, 1 mM DTT, 4% glycerol, room temperature, 30 min; GST-TFs on glutathione beads, 16-mer random dsDNA library, 0.1% formaldehyde crosslink after washing; high values mean tight binding
# Conditions in all cases: protein: recombinant; tags: N-terminal GST; dsDNA, one strand shown
# FLI1 = target: T1, FLI1 (Homo sapiens, UniProt Q01543 1-452)
# T1 sequence: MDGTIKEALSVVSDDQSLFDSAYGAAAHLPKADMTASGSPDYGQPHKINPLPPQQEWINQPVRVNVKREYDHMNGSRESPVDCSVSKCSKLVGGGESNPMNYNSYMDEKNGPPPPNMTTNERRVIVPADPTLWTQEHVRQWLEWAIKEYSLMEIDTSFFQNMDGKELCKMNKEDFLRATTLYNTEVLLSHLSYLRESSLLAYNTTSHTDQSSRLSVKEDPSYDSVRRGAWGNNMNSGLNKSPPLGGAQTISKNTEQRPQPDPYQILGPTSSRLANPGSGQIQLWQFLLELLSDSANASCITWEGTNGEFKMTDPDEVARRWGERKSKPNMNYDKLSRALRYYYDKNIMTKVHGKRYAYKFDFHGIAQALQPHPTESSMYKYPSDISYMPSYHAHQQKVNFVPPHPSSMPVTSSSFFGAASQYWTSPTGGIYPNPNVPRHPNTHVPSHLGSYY
# Method in brief: (§1)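 Human transcription factors were made in yeast as GST fusions, captured on glutathione beads and barcoded with DNA. With a tag-only sample included, the pool was incubated with 200 nmole of a random double-stranded 16-mer DNA library in Tris/NaCl/DTT/glycerol buffer at room temperature for 30 min, then crosslinked with 0.1% formaldehyde after washing, ligated by proximity, amplified and sequenced. For binding signal, each hexamer's read frequency for a factor is divided by its frequency for the tag-only sample.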
# ELK1 = target: T2, ELK1 (Homo sapiens, UniProt P19419 1-428)
# T2 sequence: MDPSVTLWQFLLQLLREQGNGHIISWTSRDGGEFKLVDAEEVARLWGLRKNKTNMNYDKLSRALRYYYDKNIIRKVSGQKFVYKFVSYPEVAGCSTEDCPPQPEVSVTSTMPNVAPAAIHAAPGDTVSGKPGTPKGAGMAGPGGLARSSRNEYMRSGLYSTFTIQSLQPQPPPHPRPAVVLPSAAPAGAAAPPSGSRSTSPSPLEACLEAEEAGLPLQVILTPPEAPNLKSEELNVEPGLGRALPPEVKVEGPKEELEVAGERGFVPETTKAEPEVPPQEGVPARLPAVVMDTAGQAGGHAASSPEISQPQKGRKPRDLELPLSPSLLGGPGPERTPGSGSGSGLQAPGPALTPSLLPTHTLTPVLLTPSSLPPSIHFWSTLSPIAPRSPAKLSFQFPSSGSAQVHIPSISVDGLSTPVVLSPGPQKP
# Method in brief: as §1
# SPIB = SPIB (Homo sapiens, UniProt Q01892 1-262)
# Method in brief: as §1
# SPIC = target: T3, SPIC (Homo sapiens, UniProt Q8N5J4 1-248)
# T3 sequence: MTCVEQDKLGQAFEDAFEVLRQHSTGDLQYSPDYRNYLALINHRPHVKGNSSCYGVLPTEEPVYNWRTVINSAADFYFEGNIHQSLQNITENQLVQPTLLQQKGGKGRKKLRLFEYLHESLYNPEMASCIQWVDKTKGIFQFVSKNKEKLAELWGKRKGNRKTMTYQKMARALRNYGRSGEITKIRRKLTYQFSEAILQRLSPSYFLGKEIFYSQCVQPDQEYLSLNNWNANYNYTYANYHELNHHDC
# Method in brief: as §1
# ETV7 = target: T4, ETV7 (Homo sapiens, UniProt Q9Y603 1-341)
# T4 sequence: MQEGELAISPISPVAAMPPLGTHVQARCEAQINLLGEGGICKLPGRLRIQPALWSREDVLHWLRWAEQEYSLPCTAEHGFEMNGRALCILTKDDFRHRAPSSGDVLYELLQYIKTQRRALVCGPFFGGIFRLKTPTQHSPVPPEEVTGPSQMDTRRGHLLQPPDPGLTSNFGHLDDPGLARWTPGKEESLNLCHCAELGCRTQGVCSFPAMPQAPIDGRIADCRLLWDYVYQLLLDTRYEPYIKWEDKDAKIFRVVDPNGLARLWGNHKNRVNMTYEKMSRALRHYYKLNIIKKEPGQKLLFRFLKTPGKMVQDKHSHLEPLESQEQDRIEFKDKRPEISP
# Method in brief: as §1
# ETV3 = target: T5, ETV3 (Homo sapiens, UniProt P41162-2 1-143)
# T5 sequence: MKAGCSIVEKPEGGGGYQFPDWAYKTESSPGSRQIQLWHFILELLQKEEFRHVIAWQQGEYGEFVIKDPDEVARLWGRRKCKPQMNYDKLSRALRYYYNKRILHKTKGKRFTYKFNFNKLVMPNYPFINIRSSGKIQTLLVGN
# Method in brief: as §1
# GABPA = target: T6, GABPA (Homo sapiens, UniProt Q06546 1-454)
# T6 sequence: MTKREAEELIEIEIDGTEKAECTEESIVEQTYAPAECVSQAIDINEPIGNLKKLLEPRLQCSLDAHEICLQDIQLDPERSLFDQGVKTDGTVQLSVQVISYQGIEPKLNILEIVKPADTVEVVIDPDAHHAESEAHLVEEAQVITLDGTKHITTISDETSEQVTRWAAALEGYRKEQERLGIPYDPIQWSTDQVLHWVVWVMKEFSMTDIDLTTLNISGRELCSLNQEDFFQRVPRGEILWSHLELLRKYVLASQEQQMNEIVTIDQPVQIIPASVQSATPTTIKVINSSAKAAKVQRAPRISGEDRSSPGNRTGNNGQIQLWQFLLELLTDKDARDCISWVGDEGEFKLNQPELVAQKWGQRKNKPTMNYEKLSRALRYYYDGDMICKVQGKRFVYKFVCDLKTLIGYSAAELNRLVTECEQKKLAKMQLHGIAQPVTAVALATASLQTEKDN
# Method in brief: as §1
# ELF1 = ELF1 (Homo sapiens, UniProt P32519 1-619)
# Method in brief: as §1
# EHF = target: T7, EHF (Homo sapiens, UniProt Q9NZC4 1-300)
# T7 sequence: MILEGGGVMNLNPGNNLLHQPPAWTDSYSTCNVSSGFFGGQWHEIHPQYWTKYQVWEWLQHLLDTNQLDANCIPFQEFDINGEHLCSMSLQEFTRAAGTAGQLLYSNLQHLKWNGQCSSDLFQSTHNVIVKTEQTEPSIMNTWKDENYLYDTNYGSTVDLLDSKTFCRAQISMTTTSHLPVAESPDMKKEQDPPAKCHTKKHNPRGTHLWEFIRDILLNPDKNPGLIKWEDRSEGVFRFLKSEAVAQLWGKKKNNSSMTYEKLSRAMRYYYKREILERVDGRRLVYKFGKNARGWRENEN
# Method in brief: as §1
# ELF4 = ELF4 (Homo sapiens, UniProt Q99607 1-663)
# Method in brief: as §1
# ETV2 = target: T8, ETV2 (Homo sapiens, UniProt O00321 1-342)
# T8 sequence: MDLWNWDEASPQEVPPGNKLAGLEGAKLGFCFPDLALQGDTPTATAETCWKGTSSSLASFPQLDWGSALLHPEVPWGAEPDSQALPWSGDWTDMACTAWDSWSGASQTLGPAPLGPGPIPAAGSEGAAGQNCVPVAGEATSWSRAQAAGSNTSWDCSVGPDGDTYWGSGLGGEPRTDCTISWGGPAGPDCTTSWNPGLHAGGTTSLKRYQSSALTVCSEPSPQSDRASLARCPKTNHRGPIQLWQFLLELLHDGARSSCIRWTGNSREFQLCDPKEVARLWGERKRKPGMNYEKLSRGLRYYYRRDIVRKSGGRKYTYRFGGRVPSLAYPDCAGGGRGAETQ
# Method in brief: as §1
# ELF3 = target: T9, ELF3 (Homo sapiens, UniProt P78545 1-371)
# T9 sequence: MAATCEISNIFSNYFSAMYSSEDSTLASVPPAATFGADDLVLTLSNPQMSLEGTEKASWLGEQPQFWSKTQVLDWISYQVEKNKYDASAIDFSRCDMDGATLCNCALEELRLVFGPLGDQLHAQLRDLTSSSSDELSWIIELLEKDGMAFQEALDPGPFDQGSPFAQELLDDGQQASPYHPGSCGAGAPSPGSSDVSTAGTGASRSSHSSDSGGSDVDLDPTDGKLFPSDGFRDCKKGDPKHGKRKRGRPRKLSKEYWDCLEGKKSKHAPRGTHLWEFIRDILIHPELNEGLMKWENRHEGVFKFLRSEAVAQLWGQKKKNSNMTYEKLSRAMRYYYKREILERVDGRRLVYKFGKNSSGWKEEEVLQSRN
# Method in brief: as §1
# ETV1 = ETV1 (Homo sapiens, UniProt P50549 1-477)
# Method in brief: as §1
# ERF = target: T10, ERF (Homo sapiens, UniProt P50548 1-548)
# T10 sequence: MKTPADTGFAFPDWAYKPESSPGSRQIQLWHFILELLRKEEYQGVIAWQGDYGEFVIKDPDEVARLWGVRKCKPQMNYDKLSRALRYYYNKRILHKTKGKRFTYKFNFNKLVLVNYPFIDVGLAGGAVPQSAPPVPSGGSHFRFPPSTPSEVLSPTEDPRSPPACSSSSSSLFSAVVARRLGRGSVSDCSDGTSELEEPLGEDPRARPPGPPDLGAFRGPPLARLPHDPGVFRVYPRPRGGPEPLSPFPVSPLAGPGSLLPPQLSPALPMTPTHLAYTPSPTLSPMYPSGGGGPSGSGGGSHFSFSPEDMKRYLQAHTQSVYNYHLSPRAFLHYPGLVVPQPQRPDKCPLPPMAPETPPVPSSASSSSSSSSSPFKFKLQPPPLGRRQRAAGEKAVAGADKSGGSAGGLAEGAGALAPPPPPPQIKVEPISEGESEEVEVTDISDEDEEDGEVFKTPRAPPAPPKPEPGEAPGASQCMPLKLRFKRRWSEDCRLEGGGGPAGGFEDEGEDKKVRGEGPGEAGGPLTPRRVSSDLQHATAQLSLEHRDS
# Method in brief: as §1
# ETV3L = target: T11, ETV3L (Homo sapiens, UniProt Q6ZN32 1-361)
# T11 sequence: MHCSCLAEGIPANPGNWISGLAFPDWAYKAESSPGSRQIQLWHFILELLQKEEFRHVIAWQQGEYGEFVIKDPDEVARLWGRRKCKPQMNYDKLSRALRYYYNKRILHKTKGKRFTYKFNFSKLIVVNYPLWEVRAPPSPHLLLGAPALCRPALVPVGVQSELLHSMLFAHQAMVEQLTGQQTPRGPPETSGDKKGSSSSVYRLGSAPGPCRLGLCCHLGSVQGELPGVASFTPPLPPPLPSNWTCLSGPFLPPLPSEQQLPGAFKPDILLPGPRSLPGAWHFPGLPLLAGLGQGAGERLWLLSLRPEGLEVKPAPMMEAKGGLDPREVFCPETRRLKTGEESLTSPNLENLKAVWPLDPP
# Method in brief: as §1
# ETV6 = ETV6 (Homo sapiens, UniProt P41212 1-452)
# Method in brief: as §1
# Sequence of ETV6 (P41212 whole entry): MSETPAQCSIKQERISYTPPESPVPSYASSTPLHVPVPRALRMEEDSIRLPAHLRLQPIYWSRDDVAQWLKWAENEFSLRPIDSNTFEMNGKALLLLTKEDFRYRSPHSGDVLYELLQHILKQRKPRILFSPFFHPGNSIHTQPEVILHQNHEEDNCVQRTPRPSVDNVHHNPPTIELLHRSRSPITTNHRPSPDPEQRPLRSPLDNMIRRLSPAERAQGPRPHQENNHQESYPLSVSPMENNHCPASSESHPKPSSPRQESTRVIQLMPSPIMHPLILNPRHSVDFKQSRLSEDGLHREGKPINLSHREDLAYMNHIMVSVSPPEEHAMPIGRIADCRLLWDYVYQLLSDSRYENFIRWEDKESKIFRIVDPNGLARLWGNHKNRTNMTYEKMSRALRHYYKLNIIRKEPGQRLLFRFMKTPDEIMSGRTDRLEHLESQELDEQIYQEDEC
# Sequence of SPIB (Q01892 whole entry): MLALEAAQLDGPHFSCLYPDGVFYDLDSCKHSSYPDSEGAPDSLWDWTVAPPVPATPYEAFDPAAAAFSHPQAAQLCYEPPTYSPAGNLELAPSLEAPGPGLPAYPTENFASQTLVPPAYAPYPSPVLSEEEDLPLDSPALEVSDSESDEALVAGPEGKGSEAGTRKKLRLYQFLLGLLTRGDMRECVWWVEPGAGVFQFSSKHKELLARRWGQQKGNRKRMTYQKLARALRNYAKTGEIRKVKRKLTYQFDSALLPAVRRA
# Sequence of ELF4 (Q99607 whole entry): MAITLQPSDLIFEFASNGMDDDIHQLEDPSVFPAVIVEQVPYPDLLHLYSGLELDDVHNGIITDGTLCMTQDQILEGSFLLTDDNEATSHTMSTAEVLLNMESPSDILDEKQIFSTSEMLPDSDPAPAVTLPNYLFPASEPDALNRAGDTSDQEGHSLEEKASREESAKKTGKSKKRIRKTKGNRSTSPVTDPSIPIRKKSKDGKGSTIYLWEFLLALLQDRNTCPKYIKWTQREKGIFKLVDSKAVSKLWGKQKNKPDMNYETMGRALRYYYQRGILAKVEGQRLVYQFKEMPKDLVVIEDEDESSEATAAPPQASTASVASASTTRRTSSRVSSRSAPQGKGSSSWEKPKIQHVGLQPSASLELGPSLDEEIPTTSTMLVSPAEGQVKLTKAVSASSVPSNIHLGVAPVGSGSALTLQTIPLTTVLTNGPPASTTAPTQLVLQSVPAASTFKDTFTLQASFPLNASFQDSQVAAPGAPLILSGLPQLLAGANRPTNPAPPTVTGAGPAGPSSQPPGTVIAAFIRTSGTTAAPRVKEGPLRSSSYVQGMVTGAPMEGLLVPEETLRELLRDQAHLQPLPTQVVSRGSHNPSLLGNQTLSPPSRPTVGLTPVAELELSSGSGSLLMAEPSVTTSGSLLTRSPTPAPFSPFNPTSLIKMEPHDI
# Sequence of ETV1 (P50549 whole entry): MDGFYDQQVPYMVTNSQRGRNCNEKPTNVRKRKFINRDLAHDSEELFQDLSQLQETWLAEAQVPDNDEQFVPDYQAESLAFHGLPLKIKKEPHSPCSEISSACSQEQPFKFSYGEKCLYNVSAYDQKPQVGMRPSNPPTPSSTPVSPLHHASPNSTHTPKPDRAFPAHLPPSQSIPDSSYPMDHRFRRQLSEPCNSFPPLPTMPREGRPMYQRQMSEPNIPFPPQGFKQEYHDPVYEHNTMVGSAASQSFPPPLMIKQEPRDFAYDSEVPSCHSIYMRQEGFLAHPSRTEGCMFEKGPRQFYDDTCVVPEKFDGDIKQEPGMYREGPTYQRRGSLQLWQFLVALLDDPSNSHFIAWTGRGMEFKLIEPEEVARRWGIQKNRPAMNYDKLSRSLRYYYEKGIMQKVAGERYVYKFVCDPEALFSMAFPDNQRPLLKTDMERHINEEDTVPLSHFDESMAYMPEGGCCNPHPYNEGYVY
# Sequence of ELF1 (P32519 whole entry): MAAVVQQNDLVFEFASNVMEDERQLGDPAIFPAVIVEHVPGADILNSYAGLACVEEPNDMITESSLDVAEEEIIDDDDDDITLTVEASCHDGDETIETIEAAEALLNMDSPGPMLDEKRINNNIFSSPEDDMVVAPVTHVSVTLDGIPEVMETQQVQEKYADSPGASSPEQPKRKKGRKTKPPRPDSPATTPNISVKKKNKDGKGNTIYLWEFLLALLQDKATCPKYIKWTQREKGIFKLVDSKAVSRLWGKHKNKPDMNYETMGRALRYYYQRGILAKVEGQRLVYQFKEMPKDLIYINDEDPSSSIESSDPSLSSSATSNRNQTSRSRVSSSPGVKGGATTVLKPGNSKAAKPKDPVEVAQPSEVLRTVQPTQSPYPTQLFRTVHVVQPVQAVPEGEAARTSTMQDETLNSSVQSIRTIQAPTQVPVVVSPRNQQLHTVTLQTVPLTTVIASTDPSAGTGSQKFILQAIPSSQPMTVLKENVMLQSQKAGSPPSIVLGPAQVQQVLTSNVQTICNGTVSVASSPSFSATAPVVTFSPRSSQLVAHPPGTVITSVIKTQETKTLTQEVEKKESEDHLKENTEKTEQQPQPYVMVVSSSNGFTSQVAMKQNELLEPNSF
Sequence,binding signal (FLI1),binding signal (ELK1),binding signal (SPIB),binding signal (SPIC),binding signal (ETV7),binding signal (ETV3),binding signal (GABPA),binding signal (ELF1),binding signal (EHF),binding signal (ELF4),binding signal (ETV2),binding signal (ELF3),binding signal (ETV1),binding signal (ERF),binding signal (ETV3L),binding signal (ETV6)
CCCGCG,"1.02 fold enrichment (6-mer frequency, TF over GST control)","1.05 fold enrichment (6-mer frequency, TF over GST control)","1.11 fold enrichment (6-mer frequency, TF over GST control)","1.05 fold enrichment (6-mer frequency, TF over GST control)","1.03 fold enrichment (6-mer frequency, TF over GST control)","1.01 fold enrichment (6-mer frequency, TF over GST control)",,,,,,,,,,
CACACC,"1.07 fold enrichment (6-mer frequency, TF over GST control)","1.07 fold enrichment (6-mer frequency, TF over GST control)",,"1.09 fold enrichment (6-mer frequency, TF over GST control)","1.01 fold enrichment (6-mer frequency, TF over GST control)",,"1.01 fold enrichment (6-mer frequency, TF over GST control)","1.02 fold enrichment (6-mer frequency, TF over GST control)","1.04 fold enrichment (6-mer frequency, TF over GST control)","1.06 fold enrichment (6-mer frequency, TF over GST control)","1.03 fold enrichment (6-mer frequency, TF over GST control)","1.02 fold enrichment (6-mer frequency, TF over GST control)","1.14 fold enrichment (6-mer frequency, TF over GST control)","1.02 fold enrichment (6-mer frequency, TF over GST control)","1.02 fold enrichment (6-mer frequency, TF over GST control)","1.01 fold enrichment (6-mer frequency, TF over GST control)"
